According to PubChem BioAssay AID651564 (Sanford-Burnham Center for Chemical Genomics, 2012):
The other results are listed elsewhere or left out. Unmarked numbers belong to inactive results. Calls of active or inactive are those of the source. Rule as the data show it: active = IC50 below about 80 µM; inactive = the rest.

Test: fluorescent counter-screen in isolated mitochondria, dose response, counter-screen for MPTP inhibitor project, biochemical, fluorescence, uHTS hits (AID 651564)
Conditions: isolated mitochondria counterscreen, fluorescence read-out

| Compound | IC50 |
| --- | --- |
| CCCCOc1ccc(CSC(=N)N)cc1[N+](=O)[O-] | > 80 µM |
| COc1ccc2sc(N(CCCN(C)C)C(=O)c3ccc(S(=O)(=O)N(C)C4CCCCC4)cc3)nc2c1 | 66.5 µM (active) |
| CC1(C)CC(=O)c2sc(N)nc2C1 | > 80 µM |
| C[C@@H](CN1CCC[C@H]1CN1C(N)=NC[C@@H]1Cc1ccccc1)N1C[C@@H](Cc2ccccc2)N(CCCC2CCCC2)C1=N | 16.3 µM (active) |
| CCCCCCCCCCCCN1C(=O)CSC1c1cccnc1 (stereo not given) | 12 µM (active) |
| CCOC(=O)c1c(NC(=O)CSc2cn(CC)c3ccccc23)sc2c1CCC2 | > 80 µM |
| Clc1ccc(-c2cc(C3CCNCC3)[nH]n2)c(Cl)c1 | > 80 µM |
| CCCC(C(=O)OCCN(CC)CC)(c1ccccc1)c1ccccc1 | 77.1 µM (active) |
| CN(C)Cc1ccc(F)cc1Sc1cc(Cl)ccc1Cl | 69.1 µM (active) |
| CCCc1[nH]nc2c1C(c1c(C)nn(-c3ccccc3)c1Cl)C(C#N)=C(N)O2 (stereo not given) | > 80 µM |
| Cc1nn(Cc2ccccc2)c2c1C(c1ccccc1)C(C#N)=C(N)O2 (stereo not given) | 69.8 µM (active) |
| O=C(Nc1cccc(C(F)(F)F)c1)c1ccc(N2CCNCC2)c([N+](=O)[O-])c1 | > 80 µM |
| COc1ccc(/C=C(/CC(=O)Nc2ccc(C)cc2)c2nc3ccccc3s2)cc1 | > 80 µM |
| O=C(c1ccc(Cl)cc1)c1ccc(OCC(O)CN2CCCCC2)cc1 (stereo not given) | 34.8 µM (active) |
| Fc1ccc(N2N=C(c3cccs3)CC2c2ccco2)c(F)c1 (stereo not given) | > 80 µM |
